About 950 (1.4%) of roughly 69,000 compounds showed an effect of 50% or more. This is one part of a sample in which strong results are shown more often than they occur.

The experiment deals with Mycobacterium tuberculosis. The experiment in a line: Cornell M. t heat shock assay. Also: in the data most compounds retested in dose-response had high values. The format is functional, organism-based. The arrangement: dose or concentration left out as unconfirmed.
`CC(C)(C)c1n[nH]c(C2CN(CCc3ccncc3)CCO2)n1` (stereo not given): the “Percent Effect” value is reported as 12.04%.

On to `Cc1cccc(CN2CCC3(CC2)CN(c2cnn(C)c2)C(=O)CO3)n1.O=C(O)C(F)(F)F`, for which the “Percent Effect” value was -22.92%. With `CCCc1nc(N2CCCC(CCOC)C2)c2cnn(C)c2n1` (stereo not given) the figure was -22.83%; with `CC(C)NC(=O)N1CCC2(CCC(=O)N2CCN2CCCC2)CC1.O=C(O)C(F)(F)F`, -7.519%; with `Cn1ccc(C(=O)N2CCOC3(COCCN(CC4CC4)C3)C2)n1.O=C(O)C(F)(F)F` (stereo not given), 32.82%. Turning to `Cc1nc2cc(O)nn2c(C)c1CCC(=O)NCCCC(C)C`, the “Percent Effect” value is -0.01064%. With `O=C(c1nc(Cc2c[nH]c3ccccc23)no1)N1CCCCC1` the figure was 12.78%. Consider `O=C1C[C@H]2CC[C@@H](CN1)N2C1CCOCC1`, for which the “Percent Effect” value is on record as -8.619%.

For the compound `COc1cc(C)c(-c2ccc(F)c3c2OC(CN)C3)cc1C` (stereo not given), the “Percent Effect” value turned out to be 51.67%. Turning to `CCCS(=O)(=O)N1CCC2(CC1)CN(CC1CCOC1)c1ccccc12.O=C(O)C(F)(F)F` (stereo not given), the “Percent Effect” value is reported as 28.34%. As for `CC(C)C[C@H](N)c1nnc(SCC(N)=O)o1.Cl`, the “Percent Effect” value was -14.25%. With `Cc1ccc(CN2CC[C@@H](NC(=O)c3cccnc3)[C@H](O)C2)o1` the figure was 8.326%; with `CCCc1nnc(C(=O)N(C)Cc2ccc(OC)cc2)o1`, -0.8003%. The result for `COc1nccnc1-c1cccc(-c2ccn(CC3COCCO3)n2)c1` (stereo not given) reads -10.15%; that for `Cc1nc(NC(C)C)nc2c1CN(Cc1cccs1)CC2`, 99.87%; that for `CCCc1cncnc1N1CCC(NCc2ccc(O)cc2)CC1`, -4.464%.

`Cl.c1csc(-c2noc(C3CNC3)n2)c1`: the “Percent Effect” value is 3.28%. With `CSc1nccc(-c2cccc(-c3ccn(CC4COCCO4)n3)c2)n1` (stereo not given) the figure was 87.01%; with `O=C1CCCC2=C1C(c1ccccc1F)Nc1nonc1N2` (stereo not given), -20.35%; with `Cl.O=c1c2sccc2nc2n1CCN(Cc1cc(F)ccc1F)CC2`, 0.6259%. On to `Cl.Clc1cccc(N[C@H]2CCCN[C@H]2Cc2ccccc2)c1`, for which the “Percent Effect” value was determined as 104.4%. The result for `O=C(NCC1CC1)[C@H]1C[C@@H]2CCN(Cc3ccc4c(c3)OCO4)C[C@@H]2O1.O=C(O)C(F)(F)F` reads -28.42%; that for `Cc1csc(Nc2cc(C3CCCCN3C)nc(C)n2)n1` (stereo not given), -8.179%; that for `CCN(C)S(=O)(=O)N1CCCC(c2nc(-c3ccccc3)c[nH]2)C1` (stereo not given), 14.48%. Consider `CCn1ncc2c1C(COC)CN(c1ncc(F)cn1)C2.O=C(O)C(F)(F)F.O=C(O)C(F)(F)F` (stereo not given), for which the “Percent Effect” value came to 55.18%. Take `Cc1nc(C)n(CC2CCCN2Cc2nc(C)c3ccccc3n2)n1` (stereo not given): the “Percent Effect” value is -0.1749%. With `Cc1ncc(CNCCO)c2cc(C(=O)c3ccc(Br)cc3)oc12.Cl` the figure was 80.79%.

In the case of `CC(C)N1CCO[C@H]2CN(C(=O)c3ccsc3)C[C@H]21.O=C(O)C(F)(F)F`, the “Percent Effect” value was -22.87%.

As to `Cc1nc(CN(C)C2CCN(Cc3nc4ccccc4n3C)C2)no1` (stereo not given), the “Percent Effect” value amounted to 69.83%.

Take `Cc1cc(C)n(-c2ccc(NCCNS(=O)(=O)c3ccccc3)nn2)n1`: the “Percent Effect” value is listed as 7.275%. The result for `Cn1cc(N2CCC3(CCCN(Cc4ccc(F)cc4)C3)C2=O)cn1.O=C(O)C(F)(F)F` (stereo not given) reads -14.44%; that for `O=C(CN1CCCS1(=O)=O)Nc1ccc(OC(F)F)cc1`, -14.39%.

`Fc1cccc(Nc2nc(N3CCCC3)nc3c2CNCC3)c1`: the “Percent Effect” value is recorded as 102.4%.

Regarding `CNC(=O)[C@H]1C[C@@H]2CCN(c3nnc(C)s3)C[C@@H]2O1.O=C(O)C(F)(F)F`, the “Percent Effect” value stood at 0.7881%. Regarding `Nc1ncc2c(n1)CN(C1CCCC1)C2=O`, the “Percent Effect” value is on record as 101.8%. Turning to `I.c1cc2c(cc1C1(CNC3=NCCN3)CCCC1)OCCO2`, the “Percent Effect” value was -5.173%. With `COCCNC(=O)Cn1ccc2ccc(F)cc21`, the “Percent Effect” value turned out to be 14.54%.

In the case of `O=C(NCc1ccccn1)[C@H]1COC[C@H]2CN(C3CCCC3)C[C@H]21.O=C(O)C(F)(F)F.O=C(O)C(F)(F)F`, the “Percent Effect” value is -26.6%. For `CC(C)N(C)Cc1cc(=O)n2c(n1)CN(S(=O)(=O)C1CC1)CCC2.O=C(O)C(F)(F)F`, the “Percent Effect” value is on record as 3.887%.

Regarding `COCCN1CCCC12CCN(C(=O)CC1CCCC1)CC2.O=C(O)C(F)(F)F`, the “Percent Effect” value is reported as -21.16%. With `O=C([C@H]1C[C@@H]2CN(c3ncc(F)cn3)C[C@H]1O2)N1CCOCC1`, the “Percent Effect” value is listed as 19.91%. With `O=C(O)C(F)(F)F.O=C(O)C(F)(F)F.O=C1CC2(CCN(Cc3ccncc3)C2)CN1c1ccc2c(c1)OCO2` (stereo not given), the “Percent Effect” value was -29.31%.

Turning to `CN(C)CCCNC(=O)c1ccc(N(C)S(C)(=O)=O)cc1Cl`, the “Percent Effect” value was determined as 4.922%. The result for `CC(=O)c1ccc(NC(=O)NC(C(=O)N(C)C)C(C)C)cc1` (stereo not given) reads 30.77%. With `Cc1cc(O)c(OCC(=O)/N=c2\[nH]c(C)c(C)s2)cn1` the figure was 14.69%; with `O=C(NCC1CCCCC1)N1C[C@H]2C[C@H](C(=O)N3CCCC3)[C@@H](C1)O2`, -29.22%; with `CNc1cc(C2CCCNC2)nc(C)n1.Cl.Cl` (stereo not given), -17.65%. `C1CC(CO[C@@H]2CC[C@H]3[C@H]2OCCN3CC2CC2)CCO1.O=C(O)C(F)(F)F`: the “Percent Effect” value worked out at -24.78%.

In the case of `Cc1nc(CN2CCCC2Cn2cccn2)nc2ccccc12` (stereo not given), the “Percent Effect” value is reported as 33.45%. Take `CNC(=O)CC1CCN(Cc2nc(-c3ccc(SC)cc3)oc2C)CC1`: the “Percent Effect” value is listed as 1.977%.

Take `CCn1ncc2c1C(COCC1CC1)CN(c1ccc(C)nn1)C2.O=C(O)C(F)(F)F.O=C(O)C(F)(F)F` (stereo not given): the “Percent Effect” value is given as 28.05%.

Take `CN1CC(=O)N(c2cccc(F)c2)CC12CCN(Cc1cnn(C)c1)C2.O=C(O)C(F)(F)F.O=C(O)C(F)(F)F` (stereo not given): the “Percent Effect” value turned out to be -4.947%. For the compound `COCc1nc2cc(NCc3ccc(C)o3)ccc2o1`, the “Percent Effect” value was 60.09%. With `CC(=O)c1ccc(NC(=O)NCc2cccc(N(C)C)n2)cc1C`, the “Percent Effect” value is recorded as 63.04%. Take `CC(C)NC(=O)N1CCC2(CCC(=O)N2CCN(C)C)CC1.O=C(O)C(F)(F)F`: the “Percent Effect” value is reported as -12.81%. With `COc1ncc(-c2cc(NCCN(C)C)nc3[nH]ccc23)c(OC)n1` the figure was -24.47%; with `O=C(CSCC1CC1)N1CCCC(c2nccn2Cc2ccncc2)C1` (stereo not given), 27.98%. The result for `CN(C)C(=O)CC1CC2(CCN(Cc3ccsc3)CC2)c2ccccc21.O=C(O)C(F)(F)F` (stereo not given) reads -34.9%; that for `O=C(O)C(F)(F)F.O=C(c1c[nH]cn1)N1CCC(F)(F)C2(CCN(c3ncccn3)C2)C1` (stereo not given), -10.36%. `CNC(=O)CCCNc1cc(C)nc2cc(C)nn12`: the “Percent Effect” value is -5.305%. Take `CCC(=O)N1CCc2[nH]cnc2C12CCN(C(=O)CCS(C)(=O)=O)CC2`: the “Percent Effect” value turned out to be 77.54%. With `Oc1cc(C2CCCCN2Cc2cccs2)nc(-c2ccncc2)n1` (stereo not given) the figure was -5.43%; with `Cn1nccc1-c1nnn2c1COCC(CNCC1CC1)C2.O=C(O)C(F)(F)F.O=C(O)C(F)(F)F` (stereo not given), 30.33%. With `CN(Cc1cc2n(n1)CCNC2)Cc1n[nH]c2c1CCC2` the figure was -1.948%; with `CCc1nnc(CN(C)c2cc(C)nc3c(C)c(C)nn23)o1`, -40%. In the case of `Cc1cnn(C2CN(Cc3noc(-c4ccccc4)n3)C2)c1`, the “Percent Effect” value is listed as 31.69%. The result for `CCN1CC(O)CN(C(=O)c2ccc(SC)cc2)CC1=O` (stereo not given) reads 25.41%; that for `COCCCNC(=O)Nc1ncc(-c2cccc(OC)c2)n1CCOC`, -7.26%. Turning to `COc1cccc(CNCc2ccc(F)cc2Cl)c1O`, the “Percent Effect” value is recorded as 10.28%. With `CC(=O)N1CC(=O)N(c2ccccc2)CC12CCN(Cc1ccoc1)C2.O=C(O)C(F)(F)F` (stereo not given), the “Percent Effect” value was determined as -0.426%. On to `Cc1ccc(NCc2ccc(C#N)cc2)c(CN(C)C)c1`, for which the “Percent Effect” value is -24.71%.

In the case of `CC(C)NC(=O)[C@H]1C[C@@H]2CN(C(=O)NCCc3ccccc3)C[C@H]1O2`, the “Percent Effect” value is on record as -3.811%. In the case of `CO[C@H]1CN(CC2CC2)[C@@H]2CCCO[C@H]12.O=C(O)C(F)(F)F`, the “Percent Effect” value is on record as 13.63%. Take `CCc1cnc(N2Cc3cnc(C(C)(C)C)nc3C2)nc1`: the “Percent Effect” value came to 15.36%.

Take `Cl.Cn1ccnc1N1CCN(C(=O)Cc2ccc(Cl)cc2)CC1`: the “Percent Effect” value is on record as -26.02%. With `COCCn1ccc(=O)c(OCC(=O)Nc2ccc(Br)cc2)c1C` the figure was 17.79%; with `CCc1[nH]c2c(CNc3cnccn3)cc(F)cc2c1C`, 27.04%; with `Cc1cc(N2CCOCC2)ccc1NC(C)c1nc(C(C)C)no1` (stereo not given), 45.07%. The result for `c1ccc(CCN2CCCC2c2ccnc(Nc3ncccn3)n2)cc1` (stereo not given) reads 91.35%.

Consider `Cl.O=C(c1cccnc1)N1CCC2(CC1)CNc1c(F)cccc12`, for which the “Percent Effect” value is 4.233%.

As for `Cc1[nH]c2ccc(Cl)cc2c1CCNc1ncnc2c1CCNC2`, the “Percent Effect” value is 96.99%. `COCCn1ccc2cc(C(=O)N3CCN(S(C)(=O)=O)CC3)ccc21`: the “Percent Effect” value is reported as 72.24%. Consider `COCCN1C2(CCN(CC3CC3)C2)c2ccccc2S1(=O)=O.O=C(O)C(F)(F)F` (stereo not given), for which the “Percent Effect” value is listed as 3.018%.

As to `Cn1cnc(S(=O)(=O)N2CCOCC2)c1Cl`, the “Percent Effect” value was -1.938%. With `Cc1c(C(=O)NC2=NCCS2)cnn1-c1ccc(Br)cc1` the figure was 23.54%. With `O=C(O)C(F)(F)F.O=C(O)C(F)(F)F.O=C(c1cccc(F)c1)N1CCN2C[C@H](OCc3cccnc3)C[C@H]2C1`, the “Percent Effect” value is -1.159%. For the compound `CNC(=O)CN1CCCC12CCN(C(=O)c1ccc(F)cc1)CC2.O=C(O)C(F)(F)F`, the “Percent Effect” value stood at -33.92%. With `Cn1cc(CN2C[C@@H]3COC[C@]3(C(=O)NCCc3ccccc3)C2)cn1.O=C(O)C(F)(F)F` the figure was -18.43%. The result for `COc1ccccc1CN1CCc2c(nc(-c3ccccn3)[nH]c2=O)C1` reads 93.29%; that for `Cn1ccc(C(=O)N2C[C@H]3CCC[C@@]3(COCc3cccnc3)C2)n1.O=C(O)C(F)(F)F`, -13.25%.

Consider `CC(C)Cc1nc(CN2CCc3onc(-c4cccc(F)c4)c3C2)no1`, for which the “Percent Effect” value stood at 52.2%. With `CS(=O)(=O)N1CCC(C(=O)NC(Cc2ccsc2)c2ccccn2)CC1` (stereo not given) the figure was -2.015%; with `CC(CS(C)(=O)=O)NCc1cc(Cl)ccc1F` (stereo not given), -12.53%; with `COc1cccc(COCC(O)CN(C)c2ccc(C)cc2C)c1` (stereo not given), -34.76%. The result for `Cn1nnc2c1CCN(Cc1nccs1)C2COCc1ccccc1.O=C(O)C(F)(F)F` (stereo not given) reads 7.839%.
